Screening data as filed in PubChem.
RecA splice inh: inhibitors of M. tuberculosis RecA intein splicing | cell-free RecA intein splicing, fluorescence | inhibition, % (test concentration not listed) | 290,000 tested, 0.75% active | AID 2221; in the data active = inhibition above about 30%;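 note: 0% = vehicle wells and 100% = reference inhibitor control wells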
Target sequence (P9WHJ3 whole entry, looked up, canonical isoform): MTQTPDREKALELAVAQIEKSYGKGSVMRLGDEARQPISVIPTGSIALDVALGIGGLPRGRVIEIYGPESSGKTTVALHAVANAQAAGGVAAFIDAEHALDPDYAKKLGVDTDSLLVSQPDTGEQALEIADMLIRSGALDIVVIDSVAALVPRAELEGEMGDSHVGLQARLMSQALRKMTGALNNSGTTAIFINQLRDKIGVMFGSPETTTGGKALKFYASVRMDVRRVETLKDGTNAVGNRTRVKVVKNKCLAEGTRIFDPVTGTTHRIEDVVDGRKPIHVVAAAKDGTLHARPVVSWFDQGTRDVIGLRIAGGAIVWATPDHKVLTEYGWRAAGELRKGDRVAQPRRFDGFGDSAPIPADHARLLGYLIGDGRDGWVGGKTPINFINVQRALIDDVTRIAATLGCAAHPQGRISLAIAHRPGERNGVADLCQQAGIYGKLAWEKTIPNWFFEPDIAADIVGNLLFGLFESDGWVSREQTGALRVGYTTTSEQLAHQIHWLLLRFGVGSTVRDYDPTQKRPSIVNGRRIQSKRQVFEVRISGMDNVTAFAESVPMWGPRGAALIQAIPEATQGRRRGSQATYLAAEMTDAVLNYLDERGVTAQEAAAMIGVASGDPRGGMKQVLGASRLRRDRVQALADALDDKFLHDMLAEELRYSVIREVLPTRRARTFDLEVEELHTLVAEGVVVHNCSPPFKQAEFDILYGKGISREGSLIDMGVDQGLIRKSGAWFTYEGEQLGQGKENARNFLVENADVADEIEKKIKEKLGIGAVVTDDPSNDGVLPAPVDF
CCHF vOTU inh: blocks the CCHF virus ovarian tumor domain protease; 370,000 tested, 0.55% active; inhibition, % at 11.5 µM; CCHFV vOTU protease, Pep-AMC fluorescence; note: 0% = vehicle wells with enzyme and 100% = no enzyme wells
3CLpro inhibitor: SARS-CoV 3CLpro protease inhibition | P0C6X7 | recombinant SARS-CoV 3CLpro, quenched FRET peptide cleavage | inhibition, % at 6 µM | 290,000 tested, 0.14% active | AID 1706; in the data active = inhibition above about 12%
VHR inh abs: blocks human VHR1 dual specificity phosphatase | recombinant VHR phosphatase, pNPP absorbance | AID 1654 | P51452 | inhibition, % at 13.3 µM | 290,000 tested, 0.52% active; in the data active = inhibition above about 50%
FBA Mtb inh: inhibits M. tuberculosis FBA enzyme; 360,000 tested, 2.3% active; P9WQA3; purified M. tuberculosis FBA, fluorescence read-out; inhibition, % at 1 µM; in the data active = inhibition above about 27%;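 note: 0% = vehicle and 100% = reference inhibitor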
GDH-TPI inh: inhibits GDH-TPI coupling enzymes, artifact for Mtb FBA screen; GDH-TPI coupled enzyme counterscreen, NADH absorbance; inhibition, % at 4.8 µM; 360,000 tested, 1.2% active; AID 588335;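 note: 0% = DMSO wells and 100% = wells lacking the enzyme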
* hit, by the source's call; x = no result shown; + = active, no number. This is a sample that favours compounds with a hit; in the whole collection about 4.7% have one here. Cut-off read from the data, not from the text of the source, unless noted: active = inhibition above about 30%; inactive = the rest.

SMILES	RecA splice inh	CCHF vOTU inh	3CLpro inhibitor	VHR inh abs	FBA Mtb inh	GDH-TPI inh
O=C(c1ccccc1)N1CCC(c2nc3c(nnn3Cc3ccco3)c(=O)[nH]2)CC1	4.4	-5.3	0.6	50.0*	2.6	14.9
CC(C)n1nnnc1C1c2ccccc2C(=O)N1Cc1ccccc1 (stereo unspecified)	x	9.5	x	x	x	x
COc1cc(=O)n(C)c2cc(N(C)C)ccc12	13.1	-147.3	-2.2	9.4	156.1*	32.9*
Cc1ccc(C(=O)OCC(=O)c2ccc(Br)cc2)cc1S(=O)(=O)N1CCOCC1	x	-4.4	x	x	-0.3	1.3
CCc1ccc(N2CN=c3s/c(=C\c4ccccc4)c(=O)n3C2)cc1	0.4	1.0	-2.3	7.7	-0.2	35.2*
Cc1cccc(NC(=O)CN2C(=O)N/C(=C\c3ccccc3OCc3ccc(C(=O)O)cc3)C2=O)c1	x	10.6	0.9	25.5	0.4	19.3
NC(=O)c1nn(-c2ccccc2)nc1N	-0.6	-87.5	-1.5	3.5	+	4.9
CCCCC(=O)Nc1ncc2c(n1)CC(C)(C)CC2=O	-0.2	3.1	-2.6	15.1	146.6*	-5.3
CCC(=O)Nc1cccc(-c2cn3ccccc3n2)c1	1.5	-14.2	4.2	13.6	26.9	2.9
COC(=O)C1=C(C)NC(=O)NC1c1ccc(OC)c(OC)c1 (stereo unspecified)	x	0.8	x	x	-3.4	5.4
COC(=O)c1cc(-c2ccc(Cl)s2)c(=O)n2c1CCC2	x	-45.5	x	x	x	x
CC(C)(C)OC(=O)N1CCC2CCN(S(C)(=O)=O)CC21 (stereo unspecified)	x	-1.0	x	x	x	x
CCOc1ccc(CNC(=S)N/N=C/c2ccc(OC)c(OC)c2)cc1	-3.7	11.9	5.3	18.1	-1.8	42.2*
CN1c2ccccc2Oc2ccccc21	-1.7	4.0	1.8	-0.9	2.0	5.0
COc1ccc(Oc2coc3cc(O)ccc3c2=O)cc1	-1.7	-12.1	1.6	30.3	17.5	44.8*
O=c1c(O[C@@H]2O[C@H](CO)[C@@H](O)[C@H](O)[C@H]2O)c(-c2ccc(O)cc2)oc2cc(O)cc(O)c12	x	x	x	x	3.6	37.2*
O=C(NCCCN1CCOCC1)c1cc2c(s1)-c1ccccc1OC2	-23.7	-398.9	0.8	0.4	+	35.3*
COc1cc(-c2nnc(SCC(=O)N3c4ccccc4Sc4ccccc43)o2)cc(OC)c1OC	1.7	0.8	-3.5	26.8	-1.1	11.2
CCOC(=O)c1ccc(Nc2c(CC)c(C)nc3ncnn23)cc1	-0.8	13.8	-3.5	16.1	1.3	32.0*
CCc1c(C)c2ccc(O)c(CN(C)C)c2oc1=O	-137.0	-304.6	-2.1	3.5	+	17.9
Cc1nn2c(=O)cc(COC(=O)c3c(F)cccc3Cl)nc2s1	x	-9.1	x	x	5.0	6.9
Cc1ccsc1/C=N/NC(=O)c1ccc(Cn2cc(Br)cn2)o1	-1.9	18.8	-1.2	18.3	1.9	35.0*
Cc1nnc2n(Cc3ccccc3)c(=O)c3c4c(sc3n12)CCCC4	x	x	x	8.2	x	x
Cc1ccc(/C=N/NC(=O)c2ccoc2C)s1	2.6	0.4	6.9	5.4	-3.8	9.8
Nc1ncnc(N)c1NC(=O)c1ccccc1	x	7.4	x	x	x	x
SMILES	RecA splice inh	CCHF vOTU inh	3CLpro inhibitor	VHR inh abs	FBA Mtb inh	GDH-TPI inh
Cc1nccn1-c1c([N+](=O)[O-])c(=O)n(C)c2ccccc12	44.8*	-14.4	1.1	17.2	1.4	6.3
COc1ccc(-c2nc(C#N)c(N3CCCCCC3)o2)cc1OC	-0.1	-120.8	2.4	11.9	+	31.4*
Cc1ccc(CCNC(=O)C2CCCN(S(=O)(=O)c3c(C)noc3/C=C/N(C)C)C2)cc1 (stereo unspecified)	x	10.4	4.1	23.2	-2.2	53.1*
Cc1onc(-c2c(Cl)cccc2Cl)c1C(=O)n1nnc2ccccc21	37.4*	x	-1.9	16.6	x	x
CN(C(=O)CC(=O)Nc1ccc(Cl)c(Cl)c1)c1ccccc1	3.2	7.3	1.7	9.4	1.3	5.7
COC(=O)c1ccc(S(=O)(=O)N2CCCCCC2)cc1	-2.0	-11.5	0.1	-4.0	-5.4	46.6*
CC(OCC(O)CN1CCN(S(=O)(=O)c2ccc(Cl)cc2)CC1)c1ccc(Cl)cc1 (stereo unspecified)	x	7.3	x	x	-2.3	10.7
COCc1cn(CC(C)n2c(=O)c3ccccc3n2Cc2cc(C(C)C)no2)nn1 (stereo unspecified)	x	-12.7	x	x	x	x
O=C(NCc1cccs1)C1C2C=CC3(CN(Cc4ccccc4)C(=O)C13)O2 (stereo unspecified)	x	-8.3	x	x	x	x
CCc1ccc(-c2nc(-c3ccncc3)no2)cc1	x	5.4	0.4	57.1*	1.5	4.5
COc1ccc(CN2CCN(Cc3ccc4cc(F)ccc4n3)CC2CCO)c(C)c1C (stereo unspecified)	0.3	-9.3	-0.7	50.7*	1.2	9.6
c1csc(-c2ccnc3ncnn23)c1	-1.0	-109.2	3.3	-11.3	160.2*	24.0
O=C(NC1CCCN(CCc2ccccc2)C1)C1CCCC1 (stereo unspecified)	-4.1	7.7	0.1	-11.2	-0.3	4.3
COc1cc(/C=C(\C#N)C(=O)c2ccc(O)c(O)c2)cc(I)c1O	x	16.6	x	x	-5.5	54.6*
Cc1ccc(NC(=O)N2CCOCC2)cc1NC(=O)N1CCOCC1	x	-3.9	x	x	0.5	-4.0
Cc1ccc(C)c(NC(=O)C2CCCN(S(=O)(=O)c3c(C)noc3/C=C/N(C)C)C2)c1 (stereo unspecified)	-2.6	4.7	8.0	25.3	-4.1	38.5*
COc1cccc2[nH]c3c(N4CCC5(CC4)OCCO5)ncnc3c12	-2.9	-200.7	3.0	-3.2	149.0*	11.7
O=[N+]([O-])c1ccc(COc2cccc(CN3CCCCC3)c2)cc1	x	0.1	x	x	0.5	5.2
CN(C)CCN1CCN(C2CN(Cc3cn(Cc4ccc(Cl)cc4)nn3)S(=O)(=O)C2)CC1 (stereo unspecified)	x	-3.9	x	x	x	x
CC(=O)c1ccc(N2CCN(C(=S)Nc3cccc(F)c3)CC2)cc1	-1.4	5.7	-4.1	7.1	2.5	35.4*
O=C(OCC(=O)N1CCOCC1)c1ccc(O)cc1	-0.2	-21.4	0.8	35.3	+	14.1
CCCc1[nH]n(-c2ccc([N+](=O)[O-])cc2)c(=O)c1C=NCCc1c[nH]c2ccccc12	-0.6	7.5	-8.0	29.9	5.0	7.7
CN(C)c1ccc(Cc2cc3c(O)ccc(O)c3cc(Cc3ccc(N(C)C)cc3)c2=O)cc1	x	33.9*	x	x	-3.2	15.5
COc1ccc(/C=C/C(=O)NC(=S)NNC(=O)c2cc(OC)c(OC)c(OC)c2)cc1OC	1.8	5.9	3.8	-0.9	0.4	50.6*
